Source: PubChem BioAssay (National Center for Advancing Translational Sciences (NCATS))
GLA inh pH 4.5: inhibitors of human alpha-galactosidase A at pH 4.5; P06280; purified enzyme, 4-MU-alpha-Gal fluorescence, pH 4.5; activity change, negative = inhibition, % at 105 µM; 230,000 tested, under 10 active;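 further: 0% = full activity with enzyme and -100% = basal without enzyme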
Target sequence (P06280 whole entry, looked up): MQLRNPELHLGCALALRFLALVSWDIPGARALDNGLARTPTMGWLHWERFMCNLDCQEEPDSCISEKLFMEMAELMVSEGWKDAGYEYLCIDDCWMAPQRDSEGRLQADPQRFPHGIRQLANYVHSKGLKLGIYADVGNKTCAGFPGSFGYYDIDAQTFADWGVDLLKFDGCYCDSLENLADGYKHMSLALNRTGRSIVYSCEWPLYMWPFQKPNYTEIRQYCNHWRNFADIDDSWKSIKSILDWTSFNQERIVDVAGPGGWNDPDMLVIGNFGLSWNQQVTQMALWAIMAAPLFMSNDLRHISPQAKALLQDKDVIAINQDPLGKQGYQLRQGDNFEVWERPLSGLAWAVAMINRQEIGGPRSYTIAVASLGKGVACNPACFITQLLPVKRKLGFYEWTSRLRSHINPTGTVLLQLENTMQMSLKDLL
GAA glycogen mod: inhibitors or activators of human alpha-glucosidase glycogen cleavage. P10253. recombinant GAA, glycogen substrate, Amplex Red glucose oxidase fluorescence. Potency, µM (series often up to 76.4 µM), for inactives: at the top dose activity change, negative = inhibition, hits mostly inhibitors. 300,000 tested, 0.38% active;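 further: potency means the concentration at half of the fitted maximal effect; 0% = full enzyme reaction and -100% = no-enzyme basal signal; the screen sought inhibitors and activators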
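Recombinant human enzyme (4 nM); glycogen substrate; 37 C, 40 min, pH 5.0. Readout: coupled glucose oxidase/Amplex Red fluorescence.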
N370S GC: inhibits or activates N370S mutant glucocerebrosidase | N370S GC spleen homogenate, 4MU-glucoside fluorescence | Potency, µM (series often up to 59.4 µM), for inactives: at the highest dose activity change, negative = inhibition, actives largely listed as inhibitors | 330,000 tested, 0.092% active;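 further: potency means the concentration at half of the fitted maximal effect; 0% = full enzyme activity and -100% = no enzyme basal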
aGlu spleen mod: inhibitors or activators of human alpha-glucosidase in spleen homogenate. human spleen homogenate, 4-MU-alpha-glucoside fluorescence. Potency, µM (top dose mostly 79.9 µM), inactives show top-dose activity change, negative = inhibition, hits mostly inhibitors. 240,000 tested, 0.006% active. AID 2112;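 further: potency means the concentration at half of the fitted maximal effect; 0% = enzyme with vehicle and -100% = no enzyme basal signal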
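Human spleen homogenate (1 ug) incubated with compounds and 1 mM 4-methylumbelliferyl-alpha-D-glucopyranoside in pH 5.0 citrate/phosphate buffer, 37 C, 40 min. Stopped at pH 10; 4-MU fluorescence (Ex 365/Em 440 nm); AC50 by Hill fit.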
aGal spleen mod: alpha-galactosidase A (human) modulation; human spleen homogenate, 4MU-alpha-Gal fluorescence, 40 min; Potency, µM (series often up to 80 µM), inactives show at the top dose activity change, negative = inhibition, actives largely listed as inhibitors; 240,000 tested, 0.008% active;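 further: potency means the concentration at half of the fitted maximal effect; 0% = enzyme with vehicle and -100% = no enzyme basal signal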
Target sequence (P06280 32-429 limits assumed): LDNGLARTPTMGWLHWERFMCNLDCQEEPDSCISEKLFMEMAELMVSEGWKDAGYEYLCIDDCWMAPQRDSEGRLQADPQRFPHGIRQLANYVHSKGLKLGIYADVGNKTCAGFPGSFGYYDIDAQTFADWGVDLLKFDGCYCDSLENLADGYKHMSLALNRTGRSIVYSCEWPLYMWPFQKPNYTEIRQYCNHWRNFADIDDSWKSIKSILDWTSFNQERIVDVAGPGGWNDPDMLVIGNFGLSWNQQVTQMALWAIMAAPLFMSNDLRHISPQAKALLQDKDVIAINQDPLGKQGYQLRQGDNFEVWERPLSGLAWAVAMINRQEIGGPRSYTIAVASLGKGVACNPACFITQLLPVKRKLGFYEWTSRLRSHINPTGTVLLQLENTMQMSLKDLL
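qHTS titration in buffer at pH 5.0. Alpha-galactosidase activity in spleen homogenate was measured via 4-methylumbelliferone release from 1 mM fluorogenic substrate after 40 min at 37C and a pH 10 stop. AC50 came from Hill fits of control-normalized data.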
GAA inhib: inhibitors of human lysosomal alpha-glucosidase | P10253 | purified human GAA, 4-MU-alpha-glucoside fluorescence | Potency, µM (doses to about 76.9 µM), for inactives: top-dose activity change, negative = inhibition, actives largely listed as inhibitors | 200,000 tested, 0.005% active;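 further: potency means the concentration at half of the fitted maximal effect; plate controls were uninhibited enzyme wells for no effect and no-enzyme background for full effect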
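Read-out is 4-methylumbelliferone fluorescence (Ex 365/Em 440 nm) after NaOH/glycine stop at pH 10. Enzyme 4 nM, substrate 400 uM, pH 5.0 citrate buffer, 20 min room temperature; AC50 from Hill-equation concentration-response.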
Numbers without * were called inactive; u = inconclusive; x = not tested or not shown; [ ] = remark or other dose. This is a sample that favours compounds with a hit; in the whole collection about 0.43% have one here. The call rests on the fitted dose curve; in most records, active means well fitted curve in the direction sought with a large enough effect; inconclusive means small, poorly fitted or top-dose-only effect, or another doubt; inactive means no such curve, though single readings can be large; an effect the other way counts as inactive or inconclusive.

SMILES | GLA inh pH 4.5 | GAA glycogen mod | N370S GC | aGlu spleen mod | aGal spleen mod | GAA inhib
CCCn1cnc2cc(NCc3cccc(OC)c3O)ccc21 | -0.6 | 17.6µM* | 4.1% | -2.4% | 1.6% | -3.5%
CCCOc1ccc(-c2nc(C#N)c(NCCCn3ccnc3)o2)cc1 | -0.8 | 31.4µM* | -13.9% | 7.9% | 3.4% | 2.9%
Cc1cc(O)cc(C)c1Cl | 2.4 | x | -3.4% | -7.0% | -4.2% | x
C[C@H](NC(=O)CNC(=O)[C@@H](NC(=O)[C@H](Cc1ccccc1)NC(=O)CNC(=O)CNC[C@@H](N)Cc1ccccc1)[C@@H](C)O)C(=O)N[C@@H](CCCN=C(N)N)C(=O)N[C@@H](CCCCN)C(=O)N[C@@H](CO)C(=O)N[C@@H](C)C(=O)N[C@@H](CCCN=C(N)N)C(=O)N[C@@H](CCCCN)C(N)=O | x | x | -0.8% | 2.6% | 5.4% | x
Cc1cc(S(=O)(=O)Nc2c(C(=O)O)[nH]c3ccccc23)ccc1F | -1.0 | 2.22µM* | 12.3% | -6.9% | -13.4% | 2.1%
O=C(CNC(=O)Cc1ccccc1)N=Nc1c(O)[nH]c2ccccc12 | x | -3.0% | -7.9% | x | x | x
COc1ccc(OC)c(Cc2nnc(CCC(=O)NC(C3CC3)C3CC3)o2)c1 | 2.3 | 11.5% | -2.0% | -1.9% | -7.8% | 0.7%
CO[C@H]1COC(=O)[C@H](C)COC(=O)[C@@H](Cc2ccccc2)NC(=O)C/C=C\[C@H]1C | x | x | 3.0%[12.8 µM] | 0.2%[17.4 µM] | 2.7%[17.5 µM] | x
O=C1Nc2ccccc2N(O)N1c1ccc(Cl)cc1 | 2.7 | 4.6% | -9.4% | -1.6% | -4.3% | 12.9%
COc1ccc(NC(=S)NNC(=O)Cn2nc([N+](=O)[O-])cc2C)cc1 | -0.2 | 14µM* | 1.0% | 3.2% | 2.8% | -6.4%
FC(F)(F)c1cccc(NC(=S)NNC(=S)NCc2ccccc2)c1 | -19.2 | 12.5µM* | 6.6% | -4.9% | -1.7% | u
N#CC(=C(/N)Sc1ccccc1N)/C(C#N)=C(\N)Sc1ccccc1N | x | x | -1.5% | 4.0% | 12.5% | x
Cc1c(NC(=O)CN2CCN(c3ccc([N+](=O)[O-])cc3)CC2)c(=O)n(-c2ccccc2)n1C | -10.0 | 3.1% | -12.4% | -9.3% | -3.1% | -4.4%
OC(COC(c1ccc(Cl)cc1)c1ccc(Cl)cc1)CN1CCc2ccccc2C1 (centres undefined) | -10.0 | 8.1% | 7.94µM* | -0.9% | -3.7% | -2.2%
CC(C)(C)c1ccc(OCC2CO2)cc1 (centres undefined) | x | x | -8.5% | 1.8% | 1.2% | x
Cc1cc(=O)n(-c2ccc(O)cc2)[nH]1 | -0.2 | 14µM* | -2.1% | -5.2% | 3.7% | 2.9%
O=C1NC(=O)c2c1c(-c1ccccc1)cc1[nH]c3ccc(O)cc3c21 | x | x | -5.3% | -27.4% | 1.9% | x
O=c1cc(CSc2ccc(Cl)cc2)[nH]c2[nH]n(-c3ccccc3)c(=O)c12 | -7.9 | u | -3.2% | -14.0% | 0.3% | x
OC(CNc1nc(-c2cccnc2)nc2ccccc12)c1ccccc1 (centres undefined) | x | x | 10µM* | x | x | x
c1ccc(CNc2nc(-c3cccs3)nc3ccccc23)nc1 | -5.2 | 3.8% | -29.0% | -2.9% | -14.3% | 3.6%
CCNC(=O)[C@H]1O[C@@H](n2cnc3c(N)nc(NCCc4ccc(CCC(=O)O)cc4)nc32)[C@H](O)[C@H]1O | -4.1 | x | -6.1% | 0.2% | 1.8% | x
CC(C)=CC[C@@H](O)C1=CC(=O)c2c(O)ccc(O)c2C1=O | x | x | -15.1% | -7.4% | -2.4% | x
COc1ccc(Nc2nc(-c3ccccc3)nc3ccccc23)cc1S(=O)(=O)N1CCOCC1 | -11.3 | -10.6% | 14.1µM* | -1.3% | 7.4% | x
CC(C)[C@H](NC(=O)[C@H](CCCCN)NC(=O)[C@@H](NC(=O)[C@@H]1CCCN1C(=O)[C@H](CCCN=C(N)N)NC(=O)[C@H](CCCN=C(N)N)NC(=O)[C@H](CCCCN)NC(=O)[C@H](CCCCN)NC(=O)CNC(=O)[C@@H](NC(=O)[C@@H]1CCCN1C(=O)[C@@H](N)CCCCN)C(C)C)C(C)C)C(=O)N[C@@H](Cc1ccc(O)cc1)C(=O)N1CCC[C@H]1C(=O)O | x | x | -3.0% | 4.4% | 4.8% | x
Cc1c(NC2=C(Cl)C(=O)N(c3ccccc3)C2=O)c(=O)n(-c2ccccc2)n1C | -3.9 | 10µM* | -11.6% | -2.5% | -4.7% | -0.3%
SMILES | GLA inh pH 4.5 | GAA glycogen mod | N370S GC | aGlu spleen mod | aGal spleen mod | GAA inhib
Cc1c(NC(=O)OCCNC(=O)Nc2ccccc2)sc(=S)n1C | -7.9 | u | u | 13.3% | 4.9% | -10.9%
O=c1cc(-c2cccc(O)c2O)oc2ccccc12 | -4.8 | x | -8.6% | 3.9% | -6.1% | x
CCOC(=O)C1=C(C)NC(SCc2cc(=O)[nH][nH]2)=C(C#N)C1c1cccs1 (centres undefined) | -13.3 | 31.4µM* | -6.5% | -19.8% | -10.2% | -12.0%
CCOc1ccc(S(=O)(=O)Nc2cc(Cl)ccc2O)cc1 | -6.9 | 28.2µM* | 10.2% | -7.5% | -5.8% | -4.0%
CN(C)CCCNCCCN | x | x | -0.4% | -2.9% | 0.5% | x
O=C(NNC(=S)NCCc1ccccc1)c1ccc(Br)s1 | 4.3 | 35.5µM* | 15.9% | 9.2% | 8.6% | -1.5%
CCOC(=O)c1c(/N=C/c2ccc(C)cc2O)sc2c1CCC2 | -4.0 | 14.1µM* | -6.0% | -0.4% | 1.8% | 2.3%
O=C1OC(N2C(=O)CC[C@H]2C(=O)Nc2ccc3c(c2)OCO3)c2ccccc21 (some centres undefined) | x | 31.6µM* | -0.3% | x | x | x
Nc1ccc(O)cc1C(=O)OCC(=O)C12CC3CC(CC(C3)C1)C2 | 1.5 | 15.7µM* | 13.8% | -6.6% | 5.6% | u
COc1cccc(NS(=O)(=O)c2ccc3[nH]cc(C(=O)N4CCCC4)c(=O)c3c2)c1 | x | 28.2µM* | x | x | x | x
COc1ccc(-n2cc(CNCCc3ncc(C)[nH]3)c(-c3ccccc3Cl)n2)cc1 | 3.8 | 7.08µM* | -3.8% | -2.0% | 0.1% | -2.5%
CS(=O)(=O)N1CCc2cc(C(=O)NCc3ccccc3)ccc21 | x | 5.2%[76.3 µM] | x | x | x | x
Cc1ccccc1OCC1CO1 (centres undefined) | x | x | 8.9% | 4.8% | u | x
C/C(=C\C(=O)c1ccccc1)Nc1ccc2c(c1)OCO2 | 7.7 | 15.8µM* | -10.4% | 3.6% | -1.3% | 4.1%
COc1ccc(NC(=O)c2cccnc2)cc1 | x | 14.8%[76.3 µM] | -4.9% | x | x | x
NNc1nc(-c2ccccc2)cc(-c2ccccc2)n1 | 0.6 | -16.5% | 3.6% | -2.8% | -14.2% | 4.3%
OCC1=C[C@@H](O)[C@@H]2C=CO[C@@H](OC3O[C@H](CO)[C@@H](O)[C@H](O)[C@H]3O)[C@H]12 (some centres undefined) | x | x | -5.5% | -9.8% | 0.1% | x
Cc1ccc(Sc2ccccc2CN(C)C)c(N)c1 | x | x | -11.4% | 6.7% | 9.5% | x
O=C1/C(=C\c2ccc(O)c(O)c2)C(c2ccccc2)=NN1c1ccccc1 | -1.1 | 3.98µM* | 4.3% | -2.3% | 2.4% | 4.0%
C=CC[n+]1c(-c2ccc(OC)c(OC)c2)csc1NNC(=O)Nc1ccccc1 | 0.4 | 31.6µM* | -2.7% | 4.5% | 4.6% | -4.1%
